PrPC surface inh – inhibitors of human cell surface prion protein PrPC. P04156. TR-FRET read-out. inhibition, % at 13.8 µM. 370,000 tested, 0.43% active. AID 720596; in the data active means inhibition above about 24%; further: 0% = median of the test wells and 100% = reference compound wells
Y pestis TopoI – inhibitors of Yersinia pestis topoisomerase I. 360,000 tested, 0.064% active. activity, % at 10 µM. Y. pestis Topo-I cleavage product accumulation, plate reader; in the data active means activity above about 50%, passing the limit was not always enough
GDH-TPI inh – inhibits GDH-TPI coupling enzymes, artifact for Mtb FBA screen | GDH-TPI coupled enzyme counterscreen, NADH absorbance | inhibition, % at 4.8 µM | 360,000 tested, 1.2% active | AID 588335; in the data active means inhibition above about 30%;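 further: 0% = DMSO wells and 100% = wells lacking the enzyme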
Mtb FBA inh – inhibits M. tuberculosis FBA enzyme; P9WQA3; purified M. tuberculosis FBA, fluorescence read-out; inhibition, % at 1 µM; 360,000 tested, 2.3% active; AID 588726; in the data active means inhibition above about 27%;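 further: 0% = vehicle and 100% = reference inhibitor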
Target sequence (P9WQA3 whole entry, looked up): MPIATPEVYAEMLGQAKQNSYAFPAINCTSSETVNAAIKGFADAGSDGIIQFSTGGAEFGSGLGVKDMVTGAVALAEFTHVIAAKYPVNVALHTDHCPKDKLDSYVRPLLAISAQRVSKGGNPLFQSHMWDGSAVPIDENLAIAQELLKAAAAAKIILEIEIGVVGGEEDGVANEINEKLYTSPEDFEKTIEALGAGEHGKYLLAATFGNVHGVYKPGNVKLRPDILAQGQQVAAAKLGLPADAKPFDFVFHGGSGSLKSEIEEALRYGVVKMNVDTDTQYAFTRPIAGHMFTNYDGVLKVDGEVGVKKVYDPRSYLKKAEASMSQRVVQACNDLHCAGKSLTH
TcdB inh – TcdB glycohydrolase inhibition; P18177; TcdB glycohydrolase enzymatic assay, plate reader; 350,000 tested, 0.24% active; inhibition, % at 9.99 µM; in the data active means inhibition above about 10%
An asterisk follows results filed as active; x = no result given; + = active, no number. Compounds with a hit are over-represented: about 3.2% of the library has one in this group of screens.

SMILES | PrPC surface inh | Y pestis TopoI | GDH-TPI inh | Mtb FBA inh | TcdB inh
CC(=O)COc1ccc2c(-c3ccccc3)cc(=O)oc2c1C | -8 | 3 | 17 | 3 | 1
COc1ccc(/C=C2\SC(=O)N(CC(=O)NCCCn3ccnc3)C2=O)cc1 | -24 | 13 | 43* | -2 | 2
C[C@@H]1CN([C@H](C)CO)C(=O)c2cc(C#CC3CCCCC3)cnc2O[C@@H]1CN(C)S(=O)(=O)c1ccccc1 | x | x | x | x | 0
Cc1ccc(NC(=O)C2CCCN(S(=O)(=O)c3c(C)noc3/C=C/N(C)C)C2)cc1F (stereo unspecified) | -7 | 1 | 40* | 0 | 1
O=C(C[C@H]1CC[C@H]2[C@@H](COC[C@@H](O)CN2C(=O)c2cnccn2)O1)NCc1ccc(F)cc1 | x | x | x | x | -1
Cc1ccc(S(=O)(=O)N[C@H]2CC[C@@H](CC(=O)NCCCN(C)C)O[C@@H]2CO)cc1 | x | x | x | x | 0
CN(C)C(=O)C[C@@H]1C[C@H]2c3cc(NC(=O)c4ccc5c(c4)OCO5)ccc3O[C@H]2[C@H](CO)O1 | x | x | x | x | 1
COc1cc(/C=N/NC(=O)c2cc(-c3c(C)nn(-c4ccccc4)c3C)n[nH]2)ccc1O | 0 | -11 | 33* | -1 | 1
CCCC#Cc1cnc2c(c1)C(=O)N([C@@H](C)CO)C[C@H](C)[C@H](CN(C)C(=O)c1ccccc1)O2 | x | x | x | x | 1
COc1ccc(/C=N/N=C2/NC(=O)C(CC(=O)NC(N)=O)S2)cc1 (stereo unspecified) | -4 | -3 | 26 | 1 | 11*
O=C(Nc1cccc(-c2cn3cccnc3n2)c1)c1ccc2c(c1)OCO2 | -5 | 1 | 17 | 134* | 1
CO[C@@H]1CC[C@H]2CCOc3ccc(C#N)cc3C(=O)N(C)C[C@@H](OC)[C@H](C)C(=O)N(C)C[C@@H]1O2 | x | x | x | x | -2
CCN(CC(=O)Nc1c(F)cccc1F)C(=O)CN1C(=O)c2ccccc2C1=O | -3 | 1 | -2 | -1 | 2
Cc1ccsc1/C=N/Nc1nc2ccccc2s1 | 1 | 2 | 20 | 0 | 0
Cc1cccn2c(=O)c3cc(C(=O)NC4CCCCC4)n(C)c3nc12 | 2 | 7 | 8 | 5 | 0
COCC#Cc1ccc2c(c1)O[C@H](CN(C)Cc1ccccc1)[C@@H](C)CN([C@@H](C)CO)S2(=O)=O | x | x | x | x | 0
CC(/C=N/Nc1nc(N2CCCCC2)nc(N2CCCCC2)n1)=C\c1ccccc1 | -4 | 4 | 0 | 3 | x
Cc1ccccc1C(C(=O)NC1CCCCC1)N(C(=O)c1ccccn1)c1cccnc1 (stereo unspecified) | -3 | 1 | 3 | -5 | 14*
CCC(=O)Nc1ccc2c(c1)OC[C@H](C)N(C(=O)NC(C)C)C[C@@H](C)[C@@H](OC)CN(C)C2=O | x | x | x | x | 11*
O=C(NC1CCC1)[C@@H]1[C@@H](CO)[C@@H]2Cn3c(ccc(-c4ccccc4F)c3=O)[C@H]1N2C(=O)CC1CC1 | x | x | x | x | -2
CC(C)CS(=O)(=O)C1=NN2C(=N)/C(=C\c3ccc(OC(=O)c4ccco4)cc3)C(=O)N=C2S1 | -3 | 9 | 34* | -2 | 0
COc1ccc(NC(=O)c2cc(C)nc3ccccc23)c(OC)c1 | -5 | -11 | 5 | -4 | 12*
Nc1nonc1-c1nc2ccccc2n1CC(=O)Nc1ccccc1 | 7 | 0 | 22 | 0 | -1
Cc1cccc(C(=O)N(Cc2nc3ccccc3c(=O)[nH]2)C2CCCC2)c1 | 7 | 23 | -13 | -1 | 0
N#Cc1c(C(F)(F)F)cc(-c2cccc(Cl)c2)[nH]c1=O | 4 | 4 | 3 | 156* | x
SMILES | PrPC surface inh | Y pestis TopoI | GDH-TPI inh | Mtb FBA inh | TcdB inh
O=C(Nc1nccs1)C1CCCN1/C=C/C(=O)C(F)(F)F (stereo unspecified) | 7 | -2 | 35* | 2 | 4
COc1ccccc1-c1c(C)oc2c(CN3CCOCC3)c(O)ccc2c1=O | 7 | 2 | 9 | + | 1
CN(C)c1ccc(C(=O)Nc2nc3c(s2)CCCC3)cc1 | 7 | 0 | 37* | 2 | 2
NC(=S)N/N=C/c1ccc(/C=N/NC(N)=S)cc1 | -11 | 14 | 111* | -1 | 1
CCc1cc(=O)oc2c(C)c(O[C@@H]3O[C@H](CO)[C@@H](O)[C@H](O)[C@H]3O)ccc12 | 1 | 3 | 20 | 5 | 1
N=c1c(C(=O)NC2CCCC2)cc2c(=O)n3ccccc3nc2n1C1CCCC1 | -29 | 6 | 14 | 123* | x
Cc1ccc(N(CC(=O)Nc2ccc(-c3nc4ccc(C)cc4s3)cc2)S(C)(=O)=O)cc1 | 6 | 3 | 38* | 18 | x
O=[N+]([O-])c1cccc(C(=Nc2ccccc2Cl)NO)c1 | -1 | 6 | 7 | -1 | x
